PubChem BioAssay (NCATS)
Inconclusive results are not listed. Activity calls are given as the source filed them. The call rests on the fitted dose curve; in most records, active means well fitted cell-killing curve with a large enough effect; inconclusive means small, poorly fitted or top-dose-only effect, or effect the other way; inactive means flat fitted curve, though single readings scatter.

Key:
Assay in all cases: Primary qHTS to identify gynecologic anti-cancer compounds using libraries of approved drugs and bioactive compounds (AID 1345084); further: nearly all actives have a fitted effect of over 55% in size
C33A = conditions: Gynecologic cancer cell panel viability, ATPlite luminescence, 48 h; series mostly up to 57.5 µM
Procedure, shortened: (§1)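 Five-point cytotoxicity, 48 h drug exposure at 37 C, 5% CO2, on cells seeded 16 h beforehand. ATP content read by ATPlite luminescence.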

CAOV3 = conditions: Gynecologic cancer cell panel viability, ATPlite luminescence, 48 h; series mostly up to 57.5 µM
Procedure, shortened: as §1

CASKI = conditions: Gynecologic cancer cell panel viability, ATPlite luminescence, 48 h; series mostly up to 57.5 µM
Procedure, shortened: as §1

Es-2 = conditions: Gynecologic cancer cell panel viability, ATPlite luminescence, 48 h; series mostly up to 57.5 µM
Procedure, shortened: as §1

HeLa = conditions: Gynecologic cancer cell panel viability, ATPlite luminescence, 48 h; series mostly up to 57.5 µM
Procedure, shortened: as §1

Hek293T = conditions: Gynecologic cancer cell panel viability, ATPlite luminescence, 48 h, control line for the selectivity index; series mostly up to 57.5 µM
Procedure, shortened: as §1

JEG-3 = conditions: Gynecologic cancer cell panel viability, ATPlite luminescence, 48 h; series mostly up to 57.5 µM
Procedure, shortened: as §1

OV90 = conditions: Gynecologic cancer cell panel viability, ATPlite luminescence, 48 h; series mostly up to 57.5 µM
Procedure, shortened: as §1

PA-1 = conditions: Gynecologic cancer cell panel viability, ATPlite luminescence, 48 h; series mostly up to 57.5 µM
Procedure, shortened: as §1

SKOV3 = conditions: Gynecologic cancer cell panel viability, ATPlite luminescence, 48 h; series mostly up to 57.5 µM
Procedure, shortened: as §1

Tov-21-G = conditions: Gynecologic cancer cell panel viability, ATPlite luminescence, 48 h; series mostly up to 57.5 µM
Procedure, shortened: as §1

Tov112D = conditions: Gynecologic cancer cell panel viability, ATPlite luminescence, 48 h; series mostly up to 57.5 µM
Procedure, shortened: as §1
On the % scale 0 is the no-effect control and ±100 the full control effect.

COC(=O)C1=COC(OC2OC(CO)C(O)C(O)C2O)C2C(C)C(OC(=O)/C=C/c3ccc(O)cc3)C(O)C12 (stereo not given)
inactive: Potency (C33A) | Potency (CAOV3) | outcome (CASKI) | Potency (Es-2) | Potency (HeLa) | Potency (Hek293T) | Potency (JEG-3) | Potency (OV90) | Potency (PA-1) | Potency (SKOV3) | Potency (Tov-21-G) | Potency (Tov112D)

COC1CC(O[C@H]2CC[C@@]3(C)C(=CC[C@]4(O)C3[C@H](O)[C@@H](O)[C@]3(C)[C@@H]([C@H](C)O)CC[C@@]34O)C2)OC(C)C1OC1CC(OC)C(OC2CC(OC)C(OC3OC(C)C(OC4OC(CO)C(O)C(O)C4O)C(OC)C3O)C(C)O2)C(C)O1 (stereo not given in full)
inactive: activity change, negative = cytotoxicity (C33A) 15.5% [at 11.6 µM] | activity change, negative = cytotoxicity (CAOV3) 14.6% [at 11.6 µM] | activity change, negative = cytotoxicity (CASKI) 17.9% [at 11.6 µM] | activity change, negative = cytotoxicity (Es-2) 5.18% [at 11.6 µM] | activity change, negative = cytotoxicity (HeLa) -0.017% [at 11.6 µM] | activity change, negative = cytotoxicity (Hek293T) 8.49% [at 11.6 µM] | activity change, negative = cytotoxicity (JEG-3) -0.832% [at 11.6 µM] | activity change, negative = cytotoxicity (OV90) -7.88% [at 11.6 µM] | activity change, negative = cytotoxicity (PA-1) -4.49% [at 11.6 µM] | activity change, negative = cytotoxicity (SKOV3) 1.02% [at 11.6 µM] | activity change, negative = cytotoxicity (Tov-21-G) -0.0649% [at 11.6 µM] | activity change, negative = cytotoxicity (Tov112D) 1.61% [at 11.6 µM]

CC1=CCC[C@@H]2[C@@](C)(CCc3ccoc3)[C@H](C(=O)O)CC[C@@]12C
inactive: Potency (C33A) | Potency (CAOV3) | outcome (CASKI) | Potency (Es-2) | Potency (HeLa) | Potency (Hek293T) | Potency (JEG-3) | Potency (OV90) | Potency (PA-1) | Potency (SKOV3) | Potency (Tov-21-G) | Potency (Tov112D)

CC1CCC2C(C)(C)C(O)C(O)CC2(C)C12Cc1c(O)cc(CO)c(C=O)c1O2 (stereo not given)
inactive: Potency (C33A) | Potency (CAOV3) | outcome (CASKI) | Potency (Es-2) | Potency (HeLa) | Potency (Hek293T) | Potency (JEG-3) | Potency (OV90) | Potency (PA-1) | Potency (SKOV3) | Potency (Tov-21-G) | Potency (Tov112D)

C=C1CCC2C(C)(C)CCC[C@]2(C)[C@H]1CC/C(C)=C/C(=O)O (stereo not given in full)
inactive: Potency (C33A) | Potency (CAOV3) | outcome (CASKI) | Potency (Es-2) | Potency (HeLa) | Potency (Hek293T) | Potency (JEG-3) | Potency (OV90) | Potency (PA-1) | Potency (SKOV3) | Potency (Tov-21-G) | Potency (Tov112D)

NC[C@H]1CCC[C@@H](CNC(=O)[C@@H](Cc2c[nH]c3ccccc23)NC(=O)N2CCC3(C=Cc4ccccc43)CC2)C1
inactive: Potency (C33A) | Potency (CAOV3) | outcome (CASKI) | Potency (Es-2) | Potency (HeLa) | Potency (Hek293T) | Potency (JEG-3) | Potency (OV90) | Potency (PA-1) | Potency (SKOV3) | Potency (Tov-21-G) | Potency (Tov112D)

O=C(O)CC1CCC(c2ccc(-c3ccc(Nc4ccc(C(F)(F)F)nc4)cn3)cc2)CC1 (stereo not given)
inactive: Potency (C33A) | Potency (CAOV3) | outcome (CASKI) | Potency (Es-2) | Potency (HeLa) | Potency (Hek293T) | Potency (JEG-3) | Potency (OV90) | Potency (PA-1) | Potency (SKOV3) | Potency (Tov-21-G) | Potency (Tov112D)

COc1ccc(CC(NC(C)=O)C(=O)O)cc1 (stereo not given)
inactive: Potency (C33A) | Potency (CAOV3) | outcome (CASKI) | Potency (Es-2) | Potency (HeLa) | Potency (Hek293T) | Potency (JEG-3) | Potency (OV90) | Potency (PA-1) | Potency (SKOV3) | Potency (Tov-21-G) | Potency (Tov112D)

COc1cccc(C(=O)NCCNc2nc3cc(C)cc(C)c3cc2C#N)c1
inactive: Potency (C33A) | Potency (CAOV3) | outcome (CASKI) | Potency (Es-2) | Potency (HeLa) | Potency (Hek293T) | Potency (JEG-3) | Potency (OV90) | Potency (PA-1) | Potency (SKOV3) | Potency (Tov-21-G) | Potency (Tov112D)

CC1=C(C(=O)OC2OC(COC3OC(CO)C(O)C(O)C3O)C(O)C(O)C2O)C(C)(C)CCC1 (stereo not given)
inactive: Potency (C33A) | Potency (CAOV3) | outcome (CASKI) | Potency (Es-2) | Potency (HeLa) | Potency (Hek293T) | Potency (JEG-3) | Potency (OV90) | Potency (PA-1) | Potency (SKOV3) | Potency (Tov-21-G) | Potency (Tov112D)

CC(=O)O[C@H]1C[C@@]2(C)[C@@H](CC[C@H]3[C@@]4(C)C=CC(=O)[C@@H](C)[C@@H]4[C@H](OC(C)=O)C(=O)[C@@]32C)/C1=C(\CCC=C(C)C)C(=O)O
inactive: Potency (C33A) | Potency (CAOV3) | outcome (CASKI) | Potency (Es-2) | Potency (HeLa) | Potency (Hek293T) | Potency (JEG-3) | Potency (OV90) | Potency (PA-1) | Potency (SKOV3) | Potency (Tov-21-G) | Potency (Tov112D)

CC1(C)CC2C3=CCC4[C@@]5(C)CC[C@H](OC6OCC(O)C(OC7OC(CO)C(O)C(O)C7O)C6O)C(C)(C)C5CC[C@@]4(C)[C@]3(C)C[C@H](O)[C@@]2(CO)[C@H](OC(=O)c2ccccc2)C1 (stereo not given in full)
inactive: activity change, negative = cytotoxicity (C33A) -0.821% [at 11.6 µM] | activity change, negative = cytotoxicity (CAOV3) -7.46% [at 11.6 µM] | activity change, negative = cytotoxicity (CASKI) -3.21% [at 11.6 µM] | activity change, negative = cytotoxicity (Es-2) -3.08% [at 11.6 µM] | activity change, negative = cytotoxicity (HeLa) 2.29% [at 11.6 µM] | activity change, negative = cytotoxicity (Hek293T) 17.5% [at 11.6 µM] | activity change, negative = cytotoxicity (JEG-3) 8.97% [at 11.6 µM] | activity change, negative = cytotoxicity (OV90) 18.5% [at 11.6 µM] | activity change, negative = cytotoxicity (PA-1) 10.1% [at 11.6 µM] | activity change, negative = cytotoxicity (SKOV3) 0% [at 11.6 µM] | activity change, negative = cytotoxicity (Tov-21-G) 6.98% [at 11.6 µM] | activity change, negative = cytotoxicity (Tov112D) -1.17% [at 11.6 µM]

COC(=O)C(Cc1ccccc1)NC(=O)c1ccccc1 (stereo not given)
inactive: Potency (C33A) | Potency (CAOV3) | outcome (CASKI) | Potency (Es-2) | Potency (HeLa) | Potency (Hek293T) | Potency (JEG-3) | Potency (OV90) | Potency (PA-1) | Potency (SKOV3) | Potency (Tov-21-G) | Potency (Tov112D)

O=C(C1OC1/C=C/c1ccc2c(c1)OCO2)N1CCCCC1 (stereo not given)
inactive: Potency (C33A) | Potency (CAOV3) | outcome (CASKI) | Potency (Es-2) | Potency (HeLa) | Potency (Hek293T) | Potency (JEG-3) | Potency (OV90) | Potency (PA-1) | Potency (SKOV3) | Potency (Tov-21-G) | Potency (Tov112D)

CC1CCC2(C)CCC3(C)C(=CCC4C5(C)CCC(O)C(C)(C(=O)O)C5CCC43C)C2C1C (stereo not given)
inactive: Potency (C33A) | Potency (CAOV3) | outcome (CASKI) | Potency (Es-2) | Potency (HeLa) | Potency (Hek293T) | Potency (JEG-3) | Potency (OV90) | Potency (PA-1) | Potency (SKOV3) | Potency (Tov-21-G) | Potency (Tov112D)
